Screening data from PubChem.
KCNH2 3.1 inh: qHTS for Inhibitors of KCHN2 3.1: Mutant qHTS; Potassium voltage-gated channel subfamily H member 2, brain isoform KCNH2 3.1 (human); hit rate 0.95% among 340,000; U2OS KCNH2 3.1, thallium flux FluxOr; active compounds read low; activity change, % (tested at about 1.8 µM); AID 720553, 2013;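 active = maximum activity change below -70%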;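 note: thallium influx rate constant from kinetic fluorescence after stimulation buffer; % is set by controls: 0 for no effect and ±100 for the full control effect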
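Thallium flux read-out: FluxOr dye with Red40 quencher in HBSS/HEPES, 45 min at RT. Rate constants from kinetic reads were normalized to positive and negative DMSO controls. Cells: U2OS virally expressing the 3.1 isoform.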
hERG WT inh: qHTS for Inhibitors of KCHN2 3.1: Wildtype qHTS. AID 720551, 2013. hit rate 0.37% among 340,000. Voltage-gated inwardly rectifying potassium channel KCNH2 (Homo sapiens), Q12809. activity change, % at 1.84 µM. U2OS, BacMam KCNH2, thallium flux FluxOr; active compounds read low;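 active = maximum activity change below -70%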; note: % is set by controls: 0 for no effect and ±100 for the full control effect
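U2OS cells transduced with wild-type KCNH2 virus are loaded with FluxOr dye for 45 min, and thallium flux is measured in kinetic reads before and after stimulation buffer. Rate constants are normalized to DMSO controls.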
GRP78 ERSR act: qHTS for Inducers of the Endoplasmic Reticulum Stress Response (ERSR) in Human Glioma: qHTS | U87-MG GRP78 promoter luciferase reporter, 16 h | Potency, µM, for the others: at the highest dose activation, hits mostly activators | hit rate 0.02% among 420,000 | AID 602332, 2012; note: potency is the fitted concentration of half-maximal effect; series mostly up to about 76 µM; % of control where 0% means no effect; nearly all actives have a fitted effect of over 35% in size
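Stably transfected U87-MG glioma cells carrying a GRP78-based luciferase sensor; 16 h compound incubation. Luminescence end-point read 10 min after Bright-Glo addition at room temperature.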
RXFP1 antagonist: qHTS Assay for Antagonists of the Relaxin Receptor RXFP1. Relaxin receptor 1 (Homo sapiens), Q9HBX9. HEK293-RXFP1, relaxin-stimulated cAMP HTRF, 30 min; active compounds read low. activity change, negative = inhibition, % at 57.5 µM. hit rate 0.59% among 350,000;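 active = activity change of -60% or lower, but not beyond a set lower limit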; note: % is set by controls: 0 for no effect and ±100 for the full control effect
Target sequence (Q9HBX9 whole entry, looked up): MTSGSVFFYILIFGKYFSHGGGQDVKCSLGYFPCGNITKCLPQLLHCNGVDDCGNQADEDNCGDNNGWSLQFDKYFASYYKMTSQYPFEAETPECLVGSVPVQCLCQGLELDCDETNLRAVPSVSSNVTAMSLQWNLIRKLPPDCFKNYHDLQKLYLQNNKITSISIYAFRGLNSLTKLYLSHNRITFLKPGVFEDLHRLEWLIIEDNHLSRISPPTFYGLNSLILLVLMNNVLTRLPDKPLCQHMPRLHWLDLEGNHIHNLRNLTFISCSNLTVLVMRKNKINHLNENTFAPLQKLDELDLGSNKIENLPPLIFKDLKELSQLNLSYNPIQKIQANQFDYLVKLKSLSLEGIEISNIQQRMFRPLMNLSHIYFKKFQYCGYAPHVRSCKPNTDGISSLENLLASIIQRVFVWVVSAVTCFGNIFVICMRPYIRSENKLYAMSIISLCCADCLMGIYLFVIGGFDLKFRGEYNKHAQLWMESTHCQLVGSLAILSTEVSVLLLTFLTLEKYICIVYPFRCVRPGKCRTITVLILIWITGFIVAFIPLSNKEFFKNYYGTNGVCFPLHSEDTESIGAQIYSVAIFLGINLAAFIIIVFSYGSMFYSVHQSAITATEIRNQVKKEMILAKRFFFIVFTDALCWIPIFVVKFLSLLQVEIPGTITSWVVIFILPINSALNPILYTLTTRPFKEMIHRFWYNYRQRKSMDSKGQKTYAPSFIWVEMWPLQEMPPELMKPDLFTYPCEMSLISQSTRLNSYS
PTHR1 agonist: qHTS for PTHR1 Agonists: Primary Screen. hit rate 0.075% among 410,000. Potency, µM (doses to about 115 µM), inactives show at the top dose activation, actives largely listed as activators. HEK293 GP2 PTHR1 cells, GloSensor cAMP luminescence, 1 h; note: potency is the fitted concentration of half-maximal effect; nearly all actives have a fitted effect of over 55% in size
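HEK-293-derived GP2 cells expressing PTHR1 and a GloSensor cAMP reporter, 3,000/well, plated overnight, given luciferin plus IBMX (each 0.5 mM as added) for 1 h at 37 °C, then compound for 1 h at 37 °C. Luminescence was read after 15 min at room temperature.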
RXFP1 agonist: qHTS Assay for Agonists of the Relaxin Receptor RXFP1. Relaxin receptor 1 (Homo sapiens), Q9HBX9. Potency, µM (titrated, usually from 57.5 µM), inactives show at the top dose activation, most hits filed as activators. hit rate 0.3% among 370,000. HEK293T-RXFP1 cAMP TR-FRET, 30 min; response scale: percent of porcine relaxin response, buffer zero. AID 2676, 2010; note: potency is the fitted concentration of half-maximal effect; % is set by controls: 0 for no effect and ±100 for the full control effect; nearly all actives have a fitted effect of over 60% in size
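cAMP rise read by TR-FRET after 30 min, 37C compound exposure (up to 58 uM) in RXFP1-transfected HEK293 cells with Ro 20174 present. EC50 from Hill-equation fits, with 29 nM porcine relaxin as 100% and buffer as basal.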
* marks the source's active call; other numbers are inactive results; i = inactive; ? = inconclusive; . = no result given; [ ] = another dose, or the depositor's remark. The list is not random: actives were taken first. Their share in the collection is about 1.4%. Unless noted, calls come from the whole dose curve; as a rule, active = well fitted curve in the direction sought with a large enough effect; inconclusive = small, poorly fitted or top-dose-only effect, or another doubt; inactive = no such curve, though single readings can be large; an effect the other way counts as inactive or inconclusive.

SMILES	KCNH2 3.1 inh	hERG WT inh	GRP78 ERSR act	RXFP1 antagonist	PTHR1 agonist	RXFP1 agonist
Cc1cccc(Nc2nc(-c3ccc(F)cc3)cs2)n1	11	-9	2%	-78*	-34%	0%
COCCNC(=O)C(OC(=O)c1nsc(Cl)c1Cl)C(C)C (stereo unspecified)	-7	2	-2%	9	-1%	18µM*
COc1ccc(/C=N/NC(=O)c2cccnc2)cc1COc1ccc(NC(C)=O)cc1	12	6	-6%	?	i	3%
O=C(NC(NC(=S)Nc1ccccc1)C(Cl)(Cl)Cl)c1cccc(Cl)c1 (stereo unspecified)	-19	-4	-3%	0	-90%	-1%
CCCCn1c(SCC(=O)c2ccc(OC)c(OC)c2)nc2cc(S(N)(=O)=O)ccc21	-22	4	-2%	-75*	-26%[57.5 µM]	3%
COc1ccc(N2CCN(c3ccnc4cc(Cl)ccc34)CC2)cc1	-81*	7	-2%	-10	-17%	12%
Clc1ccc(-c2nnc(CSc3nnc(-c4cccs4)n3Cc3ccccc3)o2)cc1	-86*	-125*	-4%	17	-93%	2%
COc1ccc(S(=O)(=O)N2CCC(C(=O)NCCC(=O)NCc3cccnc3)CC2)cc1	-9	-74*	-1%	12	-1%	.
CN(C)S(=O)(=O)Nc1cccc(Br)c1	-1	-126*	4%	3	i	-2%
Cc1csc2c(N3CCC(C(=O)O)CC3)ncnc12	-20	0	-3%	-4	i	8%
O=C(c1cc(-c2cccc(O)c2)on1)N1CCCCC1	3	-2	-8%	-29	i	0%
COc1ccc(C(=O)NC2CC2)cc1OC1CCN(Cc2ccc(F)cc2Cl)CC1	-93*	-75*	-3%	-13	i	.
COc1cc(CN2CCC(Oc3cc(C(=O)NC4CC4)ccc3OC)CC2)cc(OC)c1	-28	-18	3%	-5	-44%	-1%
CCOc1ccc(CC(=O)NCc2ccc3c(c2)cc(C)n3C)cc1	5	-2	0%	-1	i	-1%
Cc1cccc(C)c1OCC(=O)N(Cc1ccco1)Cc1ccco1	.	.	-3%	-34	-1%	0%
CC(=O)Nc1ccc2c(c1)Cc1cc(N3C(=O)C=CC3=O)ccc1-2	14	-2	-15%	-61*	-11%	.
O=C(COc1ccccc1/C=C1\SC(=S)NC1=O)Nc1ccc(F)cc1	16	0	-1%	-70*	-23%	.
CCOC(=O)Cc1nn(Cc2ccccc2)c(=O)c2ccccc12	7	-9	-3%	2	i	-4%
O=S(=O)(c1ccc(Br)cc1)N1CCN(c2ccc3nnc(-c4ccccc4)n3n2)CC1	-91*	-14	-5%	.	-1%	0%
O=C1NCN(c2ccccc2)C12CCN(CCCC(c1ccc(F)cc1)c1ccc(F)cc1)CC2	1	-194*	-15%	?	20%	0%
COc1cccc(C(=O)NCCCN2CCN(CCCNC(=O)c3cccc(OC)c3)CC2)c1	-76*	?	-5%	-9	i	1%
CCN1C(=NCCCOC(C)C)N[C@@H](c2ccccc2)[C@H](C(=O)OC)[C@H]1C	-13	3	-4%	.	-9%	1%
O=C(NC1CCCCC1)c1ccc(Cn2c(SCc3ccccc3F)nc3cccnc32)cc1	.	.	3%	-3	-41%	-1%
